# Reference: PubChem BioAssay (EPA / NIEHS)
# Several values for one entry are separate records, joined by “and”; a condition that tells them apart may be missing. Equal entries are not always repeated. The source holds several records for some structures; these can differ, active in one and inactive in another. Activity calls are given as the source filed them. Rule for the calls: active = hit-call score of the fitted dose curve at least 0.9, where 1 is the maximum; inactive = score below 0.9.
# Assay: CCTE_Shafer_MEA_dev_per_burst_interspike_interval: CCTE's Neural Network Formation Assay for Burst Interspike Interval, Shafer Lab (AID 2284044);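 note: mean spike spacing inside bursts as AUC over recordings on days 5 7 9 12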;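 for AC50: potency for a decrease of within-burst interspike interval below DMSO level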
# Description: CCTE_Shafer_MEA_dev assay is conducted using Axion Biosystems 48 well microelectrode array (MEA) plates and Maestro recording system. Each well of the MEA plate contains a grid of 16 microelectrodes embedded in the culture surface. Electrically active cells, such as neurons, can be cultured over the electrodes, and electrical activity in these cells can be recorded extracellularly. The spontaneous firing of neurons is captured from each electrode on a microsecond timescale providing both temporally and spatially precise data. […] The CCTE_Shafer_MEA_dev assay uses primary cultures of rat cortical neurons. Recordings are made on days post-plating 5, 7, 9 and 12. As these cultures mature over time, neural networks develop functional activity and form cohesive networks in which electrical activity can be highly coordinated. CCTE_Shafer_MEA_dev_per_burst_interspike_interval is 1 of 19 assay components of the CCTE_Shafer_MEA_dev assay. It measures the average time interval between spikes (action potential firings) within a single-electrode burst (temporally-clustered group of spikes) during a recording in a microelectrode array (MEA) using Axion Biosystems Maestro 768 channel amplifier with the AxIS adaptive spike detector. The mean inter-spike interval within bursts is averaged across the actively bursting electrodes to report a well-mean value. To collapse across multiple recordings made on days post-plating 5, 7, 9 and 12, the trapezoidal area-under-the-curve of the component is calculated.Data from the assay component CCTE_Shafer_MEA_dev_per_burst_interspike_interval was analyzed into 1 assay endpoint. This assay endpoint, CCTE_Shafer_MEA_dev_per_burst_interspike_interval, was analyzed in the negative analysis fitting direction relative to DMSO as the negative control and baseline of activity. Using a type of functional reporter, gain or loss-of-signal activity can be used to understand electrical activity.
# On the day prior to culture, each well was coated thoroughly with 150 uL of 0.05% polyethyleneimine (PEI, Sigma Cat P3143) in 50 mM HEPES (Sigma Cat H7523) at a pH of 8. The plate was incubated at 37C for one hour. PEI was rinsed out with 500 uL of sterile water three times. Plates were stored at 4C until the day of culture. This culture was plated at a seeding density of 1.5 x 10^5 cells/well on a 48-well MEA plate, prepared as described above. Cells were administered via a 25 uL media/laminin ([…]; Sigma Cat L2020-1MG) drop directly onto the microelectrode array, as adding the cells with the laminin results in better attachment than pre-coating with laminin. After 2 hours, an additional 475 uL of cortical media was added and the cells returned to the incubator. Exposure starts at day 0 of plating and is continued over twelve days of network development until the experiment is terminated. Cells are fed with fresh medium on DIV 5 and 9, following the recordings on those days. The entire volume of media in the well is exchanged and any vehicle or compound treatment is renewed. Complete details are found in OP-NHEERL/ISTD/SBB/TJS/2015-03-r0 (available on request, email shafer.tim@epa.gov). Measurement of the electrical activity is non-invasive, and recordings can be made from the same plate over multiple different days of the culture. In cortical neurons, this allows for the measurement of extracellular action potentials over the period during which networks form in the MEA plate.
Compound,outcome,AC50
CCOC(=O)CC(SP(=O)(OC)OC)C(=O)OCC (stereo not given),inactive,–
CN(C)[C@@H]1C(=O)C(C(N)=O)=C(O)[C@@]2(O)C(=O)C3=C(O)c4c(O)cccc4[C@@](C)(O)[C@H]3[C@H](O)[C@@H]12,inactive,–
CCOP(=S)(Oc1cnc(C(C)(C)C)nc1)OC(C)C (stereo not given),inactive,12 µM (active)
COP(=O)(NC(C)=O)SC (stereo not given),inactive,–
CCCCSP(=O)(SCCCC)SCCCC,–,50 µM (active) and 18.8 µM (active)
CCCSP(=O)(OCC)Oc1ccc(Br)cc1Cl (stereo not given),inactive,–
CCOP(=O)(NC(C)C)Oc1ccc(SC)c(C)c1 (stereo not given),inactive,–
C=C(C)[C@H]1Cc2c(ccc3c2O[C@@H]2COc4cc(OC)c(OC)cc4[C@@H]2C3=O)O1,–,36.4 nM (active) and 32.6 nM (active)
C#CCC1=C(C)C(OC(=O)C2C(C=C(C)C)C2(C)C)CC1=O (stereo not given),inactive,–
CC(C)[C@H](C(=O)O[C@H](C#N)c1cccc(Oc2ccccc2)c1)c1ccc(Cl)cc1,–,17.6 µM (active)
CCOP(=S)(OCC)Oc1ccc2c(C)c(Cl)c(=O)oc2c1,inactive,–
CCOP(=S)(OCC)SCCSCC,inactive,–
CC(=NC#N)N(C)Cc1ccc(Cl)nc1,inactive,–
C[Si](Cn1cncn1)(c1ccc(F)cc1)c1ccc(F)cc1,inactive,–
CSC1=N[C@@](C)(c2ccccc2)C(=O)N1Nc1ccccc1,inactive,–
CCOP(=S)(OCC)OC(Cl)C(Cl)(Cl)Cl (stereo not given),inactive,23.4 µM (active)

Compound,outcome,AC50
CCOP(=O)(SC(C)CC)N1CCSC1=O (stereo not given),inactive,–
CCOP(=S)(OCC)Oc1ccc([N+](=O)[O-])cc1,inactive,–
COP(=O)(OC)OC(Br)C(Cl)(Cl)Br (stereo not given),–,9.62 µM (active) and 16 µM (active)
CC[C@H](C)[C@H]1O[C@]2(C=C[C@@H]1C)C[C@@H]1C[C@@H](C/C=C(\C)[C@@H](O[C@H]3C[C@H](OC)[C@@H](O[C@H]4C[C@H](OC)[C@@H](NC)[C@H](C)O4)[C@H](C)O3)[C@@H](C)/C=C/C=C3\CO[C@@H]4[C@H](O)C(C)=C[C@@H](C(=O)O1)[C@]34O)O2,–,44.7 nM (active) and 5.36 nM (active)
CC(C)=CC1C(C(=O)OCN2C(=O)C3=C(CCCC3)C2=O)C1(C)C (stereo not given),inactive,–
CCOP(=S)(OCC)Oc1cc(C)nc(C(C)C)n1,inactive,–
COP(=O)(OC)C(O)C(Cl)(Cl)Cl (stereo not given),inactive,90.8 µM (active)
S=C1NCCN1,inactive,–
C[N+]1(C)CCCCC1,inactive,–
O=[N+]([O-])c1cc(C(F)(F)F)c(Cl)c([N+](=O)[O-])c1Nc1ncc(C(F)(F)F)cc1Cl,–,0.783 µM (active)
CC1=NNC(=O)N(/N=C/c2cccnc2)C1,inactive,–
CN1COCN(Cc2cnc(Cl)s2)C1=N[N+](=O)[O-],inactive,–
CON=C(C(=O)OC)c1ccccc1CON=C(C)c1cccc(C(F)(F)F)c1,–,1.53 µM (active) and 2.32 µM (active)
CCOP(=O)(OCC)Oc1cc(C)nc(C(C)C)n1,inactive,–
CC(Oc1cccc(Cl)c1)C(=O)O (stereo not given),inactive,–
CCCSP(=O)(OCC)SCCC,inactive,–
